# Compound activity from PubChem BioAssay.
# Hits are enriched below; roughly 6.5% of the tested compounds scored in any of these assays.
# Spn DPM-DC inh = blocks S. pneumoniae diphosphomevalonate decarboxylase. purified DPM-DC, PK/LDH coupled NADH fluorescence. calls only at 10 µM. 65,000 compounds, 0.49% hits;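 active = the 320 compounds with the highest percent inhibition in the single-dose primary screen, excluding strongly autofluorescent ones, cut at about 32% in these data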;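 note: kinetic rate of NADH fluorescence loss reporting ADP formed by the decarboxylase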
# Autofluor 339 = intrinsic fluorescence of library compounds, ex339/em460 – biochemical, MLSMR library, data from DPM-DC assay, artefact control, profiling panel; compound autofluorescence, ex339/em460 nm, NADH buffer; stronger effect = higher value; 1 = no-compound wells, NADH background; fluorescence fold increase at 10 µM; 65,000 compounds, 5.5% hits; AID 709;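 active = at 10 µM, mean starting fluorescence two-fold or more over control wells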;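 note: signal is the first read of a kinetic run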
# MK inhibit = inhibitors of Streptococcus pneumoniae mevalonate kinase; purified MK, PK/LDH-coupled NADH absorbance 340 nm; inhibition, % at 10 µM; 65,000 compounds, 0.48% hits;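 active = ranked among the strongest by inhibition in the single 10 µM screen, a fixed top-ranked set picked for dose follow-up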
# PMK inhibit = S. pneumoniae PMK inhibition; purified PMK, PK/LDH-coupled NADH absorbance 340 nm; AID 539; inhibition, % at 10 µM; 65,000 compounds, 0.49% hits;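 active = top-ranked compounds by inhibition in the single 10 µM screen, taking a fixed number of the strongest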;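 note: 0% = full reaction with DMSO carrier and 100% = background rate without enzyme reaction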
# Abs 340nm = compound absorbs light at 340 nm. compound absorbance at 340 nm, fold over control. fold change at 10 µM. 65,000 tested, under 10 active;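 active = at 10 µM dose, initial 340 nm absorbance at least 2 fold that of control wells; inactive = change under 2 fold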;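 note: initial absorbance extrapolated from kinetic A340 decline of NADH oxidation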
# NADH coupling = blocks coupling enzymes of NAD/NADH assays; coupled PK/LDH NADH assays, four targets; IC50, µM (doses to about 10 µM), without a hit: top-dose inhibition; 65,000 compounds, 0.02% hits; AID 774;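 active = single-dose screening hits from any of four coupled enzyme assays that gave an IC50 when retested across doses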;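 note: the DPM-DC format reads NADH fluorescence rather than 340 nm absorbance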
# Active calls of the source: *; i = inactive; nt = not tested or not shown; + = active, no number.
SMILES,Spn DPM-DC inh,Autofluor 339,MK inhibit,PMK inhibit,Abs 340nm,NADH coupling
COCCCNC(=O)c1c(N)n(/N=C/c2cccs2)c2nc3ccccc3nc12,nt,2.3*,0,6,1.1,3%
N#Cc1c(C(F)(F)F)cc(-c2ccco2)nc1SCc1ccccn1,nt,2.1*,4,0,1,2%
CCOC(=O)c1c(C)nc2ncccn12,nt,2.1*,8,4,1,6%
CCOCCn1c(=O)c2c(nc3n2CCN3c2ccccc2)n(C)c1=O,i,1.2,6,13,1,6%
Cc1oc2nc(SCC(=O)NC3CCCCC3)nc(N)c2c1C,i,1.1,7,10,1,6%
CN1C(=O)OC2(C)CCc3ccccc3C12C (stereo unspecified),i,1.1,0,31*,1,10%
CCCCc1c(C)c2ccc(OCC(C)=O)cc2oc1=O,nt,2.3*,0,4,1.1,2%
COc1ccc(-c2nc3n(c(=O)c2C#N)CCCS3)cc1,i,2*,5,0,1.1,8%
CCOC(=O)C1CCN(C(=O)c2cnn3c(C)cc(C)nc23)CC1,i,3.5*,0,20,0.96,15%
C=CCSc1nc(N)c(C(=O)Nc2ccccc2C)cc1C(N)=O,i,1.1,8,7,1.1,2%
O=C(Nc1ccc(N2CCOCC2)c(Cl)c1)c1ncn[nH]1,i,1.1,6,11,1,6%
CCc1nnc(NC(=O)CSc2nnc(CSc3nc(C)cc(C)n3)n2CC)s1,i,1,12,2,1.1,3%
CC1Cc2ccccc2N1C(=O)CCn1c(=O)sc2ccccc21 (stereo unspecified),i,1,2,8,1,3%
CCOC(=O)C1CCN(Cc2ccc(N(C)C)cc2)CC1,i,1.1,43*,0,1.1,14%
CCOc1cc2[nH]c(=O)n(Cc3ccc(C(=O)NCCOC)cc3)c(=O)c2cc1OCC,+,0.92,8,12,1.1,18%
COc1ccc2oc(-c3ccccc3)c(C(N)=O)c2c1,nt,2.1*,4,0,1.1,2%
Cc1cc(C)c(S(=O)(=O)N2CCN(C)CC2)c(C)c1,i,1,6,6,1,6%
CC1CN(S(=O)(=O)c2cccc(C(=O)OCC(=O)Nc3ccc4c(c3)OCO4)c2)CC(C)O1 (stereo unspecified),i,1,0,21,1,7%
CC(C)(C)NC(=O)C(c1ccccc1F)N(Cc1ccco1)C(=O)c1csnn1 (stereo unspecified),i,1,10,9,1,7%
COc1ccccc1N(C(=O)c1snc(C(N)=O)c1N)C(C(=O)NC1CCCC1)c1ccco1 (stereo unspecified),i,2.9*,6,10,1,15%
COC(=O)C1=CNC=C(C(=O)OC)C1c1cccc(OC)c1,nt,3.9*,6,10,1.1,8%
COc1ccc(OC)c(N=c2oc3cc(O)ccc3cc2C(N)=O)c1,nt,3.3*,9,4,1.1,7%
CC(C)C(NS(=O)(=O)c1ccc2c3c(cccc13)C(=O)N2)C(=O)O (stereo unspecified),nt,2.2*,2,0,1.1,1%
C=CCOC(=O)C1=C(C)NC(SCC(=O)NC(=O)OCC)=C(C#N)C1c1cccnc1 (stereo unspecified),i,3.1*,3,7,1.1,14%
Cc1onc(-c2ccccc2Cl)c1C(=O)Nc1ccc(-c2cn3cccnc3n2)cc1,nt,5.2*,0,18,1.1,9%
SMILES,Spn DPM-DC inh,Autofluor 339,MK inhibit,PMK inhibit,Abs 340nm,NADH coupling
CCc1nc2ccccc2n1Cc1ccc(OC)c(OC)c1,i,1.1,2,2,1,1%
CCOC(=O)c1c(C)[nH]c(C)c1C(=O)CSc1nnc(-c2ccco2)n1Cc1ccccc1,i,1.1,4,19,1,8%
CCCOc1ccc(N2C(=O)CC(N3CCCC(C(=O)N4CCCC4)C3)C2=O)cc1 (stereo unspecified),i,1.1,7,5,1,4%
CC(=O)N(CCc1ccccc1C)Cc1cc2cc3c(cc2[nH]c1=O)OCO3,nt,3*,6,8,1.1,4%
O=C(CCn1nnc(-c2cccs2)n1)NC1CCCCC1,i,1,0,18,0.98,6%
CSc1ncc(Cl)c(C(=O)Nc2nnc(SC)s2)n1,+,1,8,0,1,32%
COc1ccccc1N1CCN(C(=O)c2ccc(CS(=O)(=O)c3ccccc3OC)o2)CC1,i,1.1,5,3,0.99,2%
COc1cccc(OC)c1C(=O)N1CCN(Cc2ccccc2C)CC1,i,0.85,48*,0,1,17%
CCc1cc2c(=O)c(-n3cnc4ccccc43)coc2cc1O,nt,4.2*,2,13,1.1,8%
Cc1cccn2c(=O)c3cc(C#N)c(=N)n(CCN4CCOCC4)c3nc12,nt,1.9,11,0,1,6%
CCNC(=O)NCCc1c[nH]c2ccc(Cl)cc12,i,1.1,7,9,1,5%
O=C(c1ccco1)N1CCN(c2nc3ccccc3n3nnnc23)CC1,i,1.6,0,18,1.1,6%
CCOc1ccc(-c2nc(C#N)c(NCc3ccc4c(c3)OCO4)o2)cc1,i,1.8,12,5,1,5%
CCN(CC)c1ccc(-c2c(C#N)c(N)nc(OC)c2C#N)cc1,nt,2.5*,4,0,1.1,1%
Cc1nc(NCc2ccco2)c2c3c(sc2n1)CCC3,i,1.1,4,1,1,2%
c1ccc2sc(-c3ccc4c(c3)OCO4)nc2c1,nt,2.1*,8,15,1.1,12%
Cc1cc(C)c(C#N)c(N2CCCC(C(N)=O)C2)n1 (stereo unspecified),nt,4.1*,2,9,1,6%
CC1=C(C(=O)OC(C)C)C(c2cccs2)N2C(=O)C(C)SC2=N1 (stereo unspecified),i,1.1,7,10,1.1,6%
CCCN(CCC)S(=O)(=O)c1ccc(C(=O)Nc2nnc(-c3cc(OC)cc(OC)c3)o2)cc1,i,1.9,1,8,1,6%
Cc1ccc2nc(Nc3ccccc3)c(/C=N/O)c(=O)n2c1,i,1.1,3,0,1.1,2%
CCOC(=O)N1CCN(Cc2nc(N)nc(Nc3ccc(Oc4ccccc4)cc3)n2)CC1,i,1,4,6,1,5%
COc1c(F)c(F)c(C(=O)Nc2ccc(NC(=O)c3ccco3)cc2)c(F)c1F,i,1.2,10,12,1.1,10%
Cc1cc(C)n(C(=O)c2cccc(S(=O)(=O)N3CCCC3)c2)n1,i,1.1,8,6,1,5%
O/N=C1/CCc2cccc3cccc1c23,i,1.2,5,11,1,5%
